Compounds without any hit were thinned out: in the full panel of roughly 83,000, 20% have a hit.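 The endpoint reported here, percent growth, reads 100 for growth as untreated, 0 for no net growth and -100 for all cells dead.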 Active and inactive are the calls of the source. The calls were made as follows: active = growth percent below 10; inactive = the rest.
What follows are molecules tested on MDA-MB-468 breast (assay: NCI-60 one-dose screen, 48 h (100 = growth as untreated, 0 = no growth, -100 = all killed)). Conditions: 10 µM unless noted.

**Q.** For COc1ccc(OC)c2c1CCC1(C2)NC(=O)NC1=O (stereo not given), which growth is on record?
**A.** Its growth is 106% (inactive).

**Q.** How did the growth turn out when COc1ccc(-c2cc(-c3cc(OC)c(OC)c(OC)c3)c(C#N)c(=O)n2CCCCC(=O)NO)cc1 was run?
**A.** Its growth is 72.3% (inactive).

**Q.** With CCCCC[C@H](O)C/C=C1/C(=O)C=C[C@@H]1C/C=C\CCCC(=O)OC as the molecule, how does the growth read?
**A.** Its growth is 64.6% (inactive).

**Q.** How did the growth turn out when Cc1cccc(NC(=O)[C@@H]2c3ccccc3C(=O)N(c3ccc(Cl)cc3)[C@H]2c2ccc(Cl)cc2)n1 was run?
**A.** The growth was 17.7% (inactive).

**Q.** With CCOC(=O)c1csc(-c2ccc(COC(=O)c3ccccc3)o2)n1 as the molecule, how does the growth read?
**A.** The growth was 115% (inactive).

**Q.** With COc1ccc(CCO)cc1 as the molecule, how does the growth read?
**A.** Its growth is 101% (inactive).

**Q.** How did the growth turn out when CCCCCCCCCCCCCCCCNc1ccccc1 was run?
**A.** The growth was 108% (inactive).

**Q.** Cc1cc(-c2nc3ccccc3s2)ccc1NC(=O)COc1ccc(Cl)cc1 was tested. Which growth did it give?
**A.** The growth was -39% (active).

**Q.** CCNCCNc1cc(-c2cccc(C(F)(F)F)c2)c(C#N)c2nc3ccccc3n12 was tested. Which growth did it give?
**A.** The growth was -84.3% (active).

**Q.** O=C(Nc1nc2ccc(O)cc2s1)c1cccc(C(F)(F)F)c1 was tested. Which growth did it give?
**A.** Its growth is 84.6% (inactive).

**Q.** With Cc1ccc(C(=O)NN2C(=O)/C(=C/C=C/c3ccco3)SC2=S)cc1 as the molecule, how does the growth read?
**A.** Its growth is 71% (inactive).

**Q.** COc1cccc(-c2nc3sccn3c2-c2ccnc(NCCNS(=O)(=O)c3ccc(C(F)(F)F)cc3)c2)c1 was tested. Which growth did it give?
**A.** Its growth is 41.7% (inactive).

**Q.** For CSc1nc2sc3cc(Cl)c(Cl)cc3n2c(=N)c1C#N, which growth is on record?
**A.** The growth was 72.6% (inactive).

**Q.** How did the growth turn out when C=C1C(=O)O[C@H]2[C@H](O)[C@@H](C)CCC/C(C)=C/CC[C@@]3(C)O[C@@H]3C[C@@H]12 was run?
**A.** Its growth is 61.4% (inactive).

**Q.** With C=CCn1c(SCC(=O)Nc2ccc(C(=O)/C=C/c3cc(OC)c(OC)c(OC)c3)cc2)nnc1-c1ccc(OC)cc1 as the molecule, how does the growth read?
**A.** Its growth is -26.5% (active).

**Q.** How did the growth turn out when COc1c(N2CC3CCCNC3C2)c(F)cc2c(=O)c(C(=O)N/N=C/c3ccc4c(c3)OCO4)cn(C3CC3)c12 (stereo not given) was run?
**A.** Its growth is 63.1% (inactive).

**Q.** Which growth does the source give for Cn1c(=O)c2[nH]c(NN)nc2n(C)c1=O here?
**A.** The growth was 122% (inactive).

**Q.** For CC(=O)Nc1cc(F)cc(-c2ccc3[nH]cc(-c4ccccc4)c3n2)c1, which growth is on record?
**A.** The growth was -21.9% (active).

**Q.** How did the growth turn out when O=C(Nc1ccc(F)cc1)c1cc2ccccc2cc1O was run?
**A.** Its growth is 60.8% (inactive).

**Q.** For COc1ccc(C2C=C(c3ccc(Cl)cc3)N=C3SC=CN32)c(Br)c1 (stereo not given), which growth is on record?
**A.** Its growth is 61% (inactive).

**Q.** With C=C1C(=O)O[C@H]2[C@H]1CC/C(Cn1cc(-c3ccccc3)nn1)=C\CC[C@@]1(C)O[C@@H]21 as the molecule, how does the growth read?
**A.** The growth was -38.5% (active).

**Q.** How did the growth turn out when CCCCCCCCCCCCCCCCCCSC(=N)N was run?
**A.** The growth was 67.8% (inactive).

**Q.** COc1cc(OC)cc(N2CCN(C(=O)Nc3nc4cc(F)ccc4nc3OC)CC2)c1 was tested. Which growth did it give?
**A.** Its growth is -5.78% (active).

**Q.** O=c1oc2ccc(Br)cc2c(=O)n1-c1ccc(Br)cc1F was tested. Which growth did it give?
**A.** Its growth is -11.7% (active).

**Q.** How did the growth turn out when CCN1C(=O)N(CC)C2C1NN=C1SCC(=O)N12 (stereo not given) was run?
**A.** Its growth is 18.2% (inactive).

**Q.** How did the growth turn out when O=C1N[C@@H]2NC(=[N+]3CCOCC3)N[C@@H]2N1 was run?
**A.** The growth was 99.6% (inactive).

**Q.** CC(COC(=O)c1ccccc1)N1CC2CCC(C1)O2 (stereo not given) was tested. Which growth did it give?
**A.** Its growth is 103% (inactive).

**Q.** Which growth does the source give for COc1cc(/C=C2\CN(C)CC3=C2Nc2nc(SC)[nH]c(=O)c2C3c2cc(OC)c(OC)c(OC)c2)cc(OC)c1OC (stereo not given) here?
**A.** The growth was 39.5% (inactive).

**Q.** With CCN1CCN(Cc2ccc(-c3cc4c(N[C@H](C)c5ccccc5)ncnc4[nH]3)cc2)CC1 as the molecule, how does the growth read?
**A.** Its growth is -38.9% (active).

**Q.** With O=C(O)CC1CCCCC1c1ccccc1 (stereo not given) as the molecule, how does the growth read?
**A.** The growth was 105% (inactive).

**Q.** With Cc1ncc(C(=O)Nc2ccc(CN3CCN(C)CC3)c(C(F)(F)F)c2)cc1C#Cc1cnc2cccnn12 as the molecule, how does the growth read?
**A.** Its growth is 7.08% (active).

**Q.** Which growth does the source give for CS(=O)(=O)c1nccc(-c2c(-c3ccc(F)c(OCCc4ccc(F)cc4)c3)nc3sccn23)n1 here?
**A.** The growth was -52.2% (active).

**Q.** With CC1CCN(CCCCCOc2ccc3oc4ccccc4c(=O)c3c2)CC1 as the molecule, how does the growth read?
**A.** Its growth is 41.6% (inactive).

**Q.** How did the growth turn out when CN1CCN(c2ccc3nc(-c4ccc5nc(-c6ccc(C(F)(F)F)cc6)[nH]c5c4)[nH]c3c2)CC1 was run?
**A.** Its growth is 50.6% (inactive).

**Q.** With CCNC1=CC(=O)c2ncccc2C1=O as the molecule, how does the growth read?
**A.** The growth was 43.4% (inactive).

**Q.** With CN(C)C(=S)Sc1ccc([N+](=O)[O-])cc1[N+](=O)[O-] as the molecule, how does the growth read?
**A.** Its growth is -78.7% (active).

**Q.** Which growth does the source give for CCC(O)(C(c1ccccc1)c1ccccn1)C(c1ccccc1)c1ccccn1 (stereo not given) here?
**A.** The growth was 114% (inactive).

**Q.** Which growth does the source give for CC1(C)COB(OCC(C)(C)COB2OCC(C)(C)CO2)OC1 here?
**A.** The growth was 114% (inactive).

**Q.** With CC[C@]12C=CCN3CC[C@@]4(c5ccc(OC)cc5N(C)[C@H]4[C@@](O)(C(=O)OC)[C@@H]1OC(=O)CCC(=O)N[C@H](Cc1c[nH]c4ccccc14)C(=O)OC)[C@@H]32 as the molecule, how does the growth read?
**A.** Its growth is -42.6% [100 µM] (active).

**Q.** Oc1ccc2ccccc2c1CN1CCOCC1 was tested. Which growth did it give?
**A.** Its growth is 123% (inactive).
